Assay results as given in PubChem BioAssay (Tox21).
Several values for one entry are separate records, joined by “and”; a condition that tells them apart may be missing. Equal values may be shown once. Inconclusive results are not listed. More than one record can exist for a structure, and the calls need not agree. Activity calls are given as the source filed them. Unless noted, calls follow the shape of the full dose curve.

Key:
[1] = Nuclear factor erythroid 2-related factor 2/antioxidant responsive element (Nrf2/ARE) small molecule agonists: qHTS cell viability counter screen in human keratinocytes (AID 1919968; active = well fitted curve in the direction sought with a large enough effect in the repeat runs; an effect the other way counts as inactive or inconclusive; also: nearly all actives have a fitted effect of over 55% in size; also: potency is read from the fitted curve at half-maximal effect)
Outline: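 Fluorescence read-out from CellTiter-Fluor after 1 h at 37 C. Wells held HaCaT-derived ARE-luciferase reporter cells (1,500/well) treated 23 h with DMSO-dissolved compounds. Run in the same wells as the luciferase agonist read.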

[2] = Nuclear factor erythroid 2-related factor 2/antioxidant responsive element (Nrf2/ARE) small molecule agonists: luciferase reporter gene qHTS assay in human keratinocytes (AID 1919969); also: nearly all actives have a fitted effect of over 35% in size; also: potency is read from the fitted curve at half-maximal effect
[3] = biological target: Gonadotropin-releasing hormone receptor (Homo sapiens) (UniProt P30968); test: Human gonadotropin-releasing hormone receptor (GnRHR) small molecule agonists, calcium flux assay in GnRHR-HEK293 cells (AID 1920063); also: nearly all actives have a fitted effect of over 35% in size
Chain of Gonadotropin-releasing hormone receptor (Homo sapiens) (P30968 whole entry, looked up): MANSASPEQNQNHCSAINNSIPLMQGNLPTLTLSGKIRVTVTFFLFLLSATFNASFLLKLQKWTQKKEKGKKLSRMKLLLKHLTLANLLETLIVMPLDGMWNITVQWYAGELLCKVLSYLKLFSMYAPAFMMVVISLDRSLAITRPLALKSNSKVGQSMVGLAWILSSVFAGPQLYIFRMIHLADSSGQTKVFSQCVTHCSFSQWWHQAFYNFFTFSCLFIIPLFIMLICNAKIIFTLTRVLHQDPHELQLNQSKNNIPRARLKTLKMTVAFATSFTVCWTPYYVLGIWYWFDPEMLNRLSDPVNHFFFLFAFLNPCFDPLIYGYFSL
Outline: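 Calcium-dye fluorescence, Ex/Em=480/540, recorded every 1 sec over 3 min after compound addition to GnRHR-HEK293 cells. Cells had been seeded 18 hours earlier and dye-loaded for 1 hour at 37 C. Fifteen concentrations, triplicates.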

[4] = biological target: KiSS-1 receptor (Homo sapiens) (UniProt Q969F8); test: Human kisspeptin (KISS1R) small molecule agonists, calcium flux assay in KISS1R-HEK293 cells (AID 1920064; active = well fitted curve in the direction sought with a large enough effect in the repeat runs; an effect the other way counts as inactive or inconclusive)
Chain of KiSS-1 receptor (Homo sapiens) (Q969F8 whole entry, looked up): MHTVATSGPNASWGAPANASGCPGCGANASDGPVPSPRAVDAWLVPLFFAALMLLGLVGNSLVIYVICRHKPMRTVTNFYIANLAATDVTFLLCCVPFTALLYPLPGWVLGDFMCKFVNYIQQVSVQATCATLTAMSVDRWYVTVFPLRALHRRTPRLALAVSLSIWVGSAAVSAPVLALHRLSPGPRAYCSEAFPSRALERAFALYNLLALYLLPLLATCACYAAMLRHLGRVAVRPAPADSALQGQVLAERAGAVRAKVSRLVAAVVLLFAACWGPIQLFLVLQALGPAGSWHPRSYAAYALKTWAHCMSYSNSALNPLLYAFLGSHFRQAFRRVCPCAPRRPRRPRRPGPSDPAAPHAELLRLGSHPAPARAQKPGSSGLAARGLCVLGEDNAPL
Outline: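 Calcium flux read-out: kinetic fluorescence at Ex/Em=480/540, 1 s intervals over 3 min, after pin-tool compound addition to dye-loaded KISS1R-HEK293 cells. Fifteen concentrations, triplicates.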

[5] = G protein-coupled receptor (GPCR) small molecule agonists, calcium flux assay: HEK293 wild type cell line counter screen (AID 1920065)
Outline: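 Agonist mode; 18 h seeding at 37 C, 1 h dye load at 37 C; compounds pinned from DMSO, ATP as positive control; kinetic fluorescence 480/540 nm, 3 min, 1 s reads; 15 concentrations, triplicate.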

[6] = p53 small molecule agonists, cell-based qHTS assay with human liver microsomes (AID 1963577);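 also: p53 response element beta-lactamase reporter cells with liver microsomes plus NADPH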
Outline: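 Metabolically competent format: test substances, human liver microsomes and NADPH (both 0.5 mg/mL final) incubated with p53RE-bla cells 16 h at 37 C. Beta-lactamase reporter signal then quantified by fluorescence.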

[7] = p53 small molecule agonists, cell-based qHTS assay with rat liver microsomes (AID 1963578)
Outline: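 Each plate received p53RE-bla cells, then compound, then rat liver microsomes and NADPH (both 0.5 mg/mL final). Plates were held 16 h at 37 C, and beta-lactamase activity was detected with LiveBLAzer over 2 h.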

[8] = p53 small molecule agonists, cell-based qHTS assay with human liver microsomes: qHTS cell viability counter screen (AID 1963579); also: nearly all actives have a fitted effect of over 45% in size
Outline: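 Tox21 library compounds, delivered from DMSO stocks, were tested on p53RE-bla cells together with 0.5 mg/mL human liver microsomes and 0.5 mg/mL NADPH (final) over 16 h at 37 C; CellTiter-Glo luminescence served as the cytotoxicity measure.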

[9] = p53 small molecule agonists, cell-based qHTS assay with rat liver microsomes: qHTS cell viability counter screen (AID 1963580); also: nearly all actives have a fitted effect of over 45% in size
Outline: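 Cytotoxicity counter screen: intracellular ATP read by CellTiter-Glo luminescence in the p53 reporter wells. HCT-116 p53RE-bla cells were treated for 16 h at 37 C alongside rat liver microsomes and NADPH, each 0.5 mg/mL final.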

[10] = p53 small molecule agonists, cell-based qHTS assay: qHTS cell viability counter screen (AID 1963581); also: nearly all actives have a fitted effect of over 45% in size
Outline: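 Cytotoxicity read-out: ATP-based luminescence (CellTiter-Glo, 30 min RT) measured in the same wells as the p53 reporter assay, HCT-116 p53RE-bla cells, 16 h compound exposure at 37 C.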

[11] = p53 small molecule agonists, cell-based qHTS assay (AID 1963582; active = well fitted activation curve with a large enough effect in the signal ratio in the repeat runs, not every such curve was filed as active; the % refers to the signal ratio)
Outline: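 Fluorescence intensity read-out of a beta-lactamase reporter under a p53 response element. Cells were exposed to DMSO-dissolved compounds for 16 h at 37 C, then developed with FRET substrate for 2 h at RT.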

[12] = biological target: 5-hydroxytryptamine receptor 2A (Homo sapiens) (UniProt P28223); test: 5-hydroxytryptamine receptor 2A (HTR2A) small molecule antagonists, cell-based qHTS assay (AID 1963586); also: nearly all actives have a fitted effect of over 45% in size; also: potency is read from the fitted curve at half-maximal effect
Chain of 5-hydroxytryptamine receptor 2A (Homo sapiens) (P28223 whole entry, looked up): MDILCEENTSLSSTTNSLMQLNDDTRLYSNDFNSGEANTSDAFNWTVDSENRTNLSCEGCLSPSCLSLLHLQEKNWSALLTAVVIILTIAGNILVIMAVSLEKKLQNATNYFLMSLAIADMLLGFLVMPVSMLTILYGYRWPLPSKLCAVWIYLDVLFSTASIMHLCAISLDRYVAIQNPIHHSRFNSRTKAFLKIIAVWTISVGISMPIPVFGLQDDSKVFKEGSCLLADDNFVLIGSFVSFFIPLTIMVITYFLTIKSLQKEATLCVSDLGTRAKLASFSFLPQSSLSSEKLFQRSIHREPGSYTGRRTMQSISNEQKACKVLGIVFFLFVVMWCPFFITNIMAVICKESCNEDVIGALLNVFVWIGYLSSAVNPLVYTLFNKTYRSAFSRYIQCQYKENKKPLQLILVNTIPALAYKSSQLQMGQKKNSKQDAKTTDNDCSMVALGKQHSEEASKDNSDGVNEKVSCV
Outline: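 CHO cells stably expressing human HTR2A were plated for 18 h at 37 C, then loaded with calcium dye for 1 h. Compounds were preincubated 5 min at room temperature before DOI (4 nM solution) was added. Kinetic fluorescence was read for 3 min.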

[13] = biological target: 5-hydroxytryptamine receptor 2A (Homo sapiens) (UniProt P28223); test: 5-hydroxytryptamine receptor 2A (HTR2A) small molecule agonists, cell-based qHTS assay (AID 1963587); also: nearly all actives have a fitted effect of over 30% in size; also: potency is read from the fitted curve at half-maximal effect
Outline: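 Kinetic calcium-flux fluorescence (2 min, 1 sec intervals) after compound addition in agonist mode. HTR2A-CHO cells were cultured 18 h, then dye-loaded 1 h at 37 C.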

[14] = biological target: Muscarinic acetylcholine receptor M1 (Homo sapiens) (UniProt P11229); test: Cholinergic receptor muscarinic 1 (CHRM1) small molecule antagonists, cell-based qHTS assay (AID 1963588); also: nearly all actives have a fitted effect of over 40% in size; also: potency is read from the fitted curve at half-maximal effect
Chain of Muscarinic acetylcholine receptor M1 (Homo sapiens) (P11229 whole entry, looked up): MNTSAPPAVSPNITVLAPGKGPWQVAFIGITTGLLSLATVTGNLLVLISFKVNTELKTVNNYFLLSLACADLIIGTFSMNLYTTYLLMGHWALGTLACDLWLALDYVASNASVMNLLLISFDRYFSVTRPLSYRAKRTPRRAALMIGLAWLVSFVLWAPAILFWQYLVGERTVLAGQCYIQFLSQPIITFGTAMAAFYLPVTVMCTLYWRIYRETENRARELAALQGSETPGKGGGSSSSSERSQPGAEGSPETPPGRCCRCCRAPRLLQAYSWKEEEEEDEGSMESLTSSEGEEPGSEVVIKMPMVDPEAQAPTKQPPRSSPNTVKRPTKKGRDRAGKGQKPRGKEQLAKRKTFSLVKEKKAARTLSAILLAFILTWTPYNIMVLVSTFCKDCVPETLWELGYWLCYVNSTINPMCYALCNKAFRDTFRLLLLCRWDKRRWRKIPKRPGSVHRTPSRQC
Outline: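 Compounds were tested at 15 concentrations in three independent runs. Dye-loaded CHRM1-CHO cells were exposed 5 min at room temperature before stimulation by acetylcholine added at 50nM. Intracellular calcium was read kinetically on FDSS for 3 min.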

[15] = biological target: Muscarinic acetylcholine receptor M1 (Homo sapiens) (UniProt P11229); test: Cholinergic receptor muscarinic 1 (CHRM1) small molecule agonists, cell-based qHTS assay (AID 1963589); also: nearly all actives have a fitted effect of over 35% in size
Outline: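 Calcium flux read-out: kinetic fluorescence at 1 sec intervals after pin-tool compound addition to dye-loaded CHRM1-CHO cells (human M1). Agonist mode; 15 concentrations tested in triplicate independent runs.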

[16] = cAMP Responsive Elements (CRE) small molecule agonists, cell-based qHTS assay (AID 1963590)
Outline: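 Beta-lactamase reporter readout: LiveBLAzer B/G FRET substrate, 2 h at room temperature, added after 3 h compound treatment of CRE-bla HEK 293T cells at 37 C/5% CO2.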

[17] = cAMP Responsive Elements (CRE) small molecule antagonists, cell-based qHTS assay (AID 1963591; active = well fitted inhibition curve with a large enough effect in the signal ratio in the repeat runs, not every such curve was filed as active; the % refers to the signal ratio)
Outline: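 HEK293T CRE-bla; 18 h preincubation; compound pin-transfer; NKH477 0.25 uM final, 3 h, 37 C; LiveBLAzer FRET substrate 2 h RT.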

[18] = biological target: Beta-2 adrenergic receptor (Homo sapiens) (UniProt P07550); test: Adrenergic beta2 receptor (ADRB2) small molecule antagonists, cell-based qHTS assay (AID 1963592); also: nearly all actives have a fitted effect of over 50% in size; also: potency is read from the fitted curve at half-maximal effect
Chain of Beta-2 adrenergic receptor (Homo sapiens) (P07550 whole entry, looked up): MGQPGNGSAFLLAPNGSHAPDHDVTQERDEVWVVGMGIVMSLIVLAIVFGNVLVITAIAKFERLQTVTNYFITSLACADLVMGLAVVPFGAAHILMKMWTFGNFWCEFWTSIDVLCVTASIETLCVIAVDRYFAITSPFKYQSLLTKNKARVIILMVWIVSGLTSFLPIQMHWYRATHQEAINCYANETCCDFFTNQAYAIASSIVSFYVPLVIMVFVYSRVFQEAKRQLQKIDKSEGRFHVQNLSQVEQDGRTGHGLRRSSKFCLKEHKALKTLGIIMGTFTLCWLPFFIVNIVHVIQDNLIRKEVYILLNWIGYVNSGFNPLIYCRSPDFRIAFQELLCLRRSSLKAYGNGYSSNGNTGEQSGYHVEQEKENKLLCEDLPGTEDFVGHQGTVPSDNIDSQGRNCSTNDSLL
Outline: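 Assay format: CHO-ADRB2 cells, 18-20hr seeding at 37C/5% CO2, then compound plus 1nM isoproterenol agonist mix for 0.5hr RT. Homogeneous time-resolved fluorescence cAMP detection after 1hr, expressed as 665/615 nm ratio.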

[19] = biological target: D(2) dopamine receptor (Homo sapiens) (UniProt P14416); test: Dopamine D2 receptor (DRD2) small molecule agonists, cell-based qHTS assay (AID 1963594); also: nearly all actives have a fitted effect of over 35% in size
Chain of D(2) dopamine receptor (Homo sapiens) (P14416 whole entry, looked up): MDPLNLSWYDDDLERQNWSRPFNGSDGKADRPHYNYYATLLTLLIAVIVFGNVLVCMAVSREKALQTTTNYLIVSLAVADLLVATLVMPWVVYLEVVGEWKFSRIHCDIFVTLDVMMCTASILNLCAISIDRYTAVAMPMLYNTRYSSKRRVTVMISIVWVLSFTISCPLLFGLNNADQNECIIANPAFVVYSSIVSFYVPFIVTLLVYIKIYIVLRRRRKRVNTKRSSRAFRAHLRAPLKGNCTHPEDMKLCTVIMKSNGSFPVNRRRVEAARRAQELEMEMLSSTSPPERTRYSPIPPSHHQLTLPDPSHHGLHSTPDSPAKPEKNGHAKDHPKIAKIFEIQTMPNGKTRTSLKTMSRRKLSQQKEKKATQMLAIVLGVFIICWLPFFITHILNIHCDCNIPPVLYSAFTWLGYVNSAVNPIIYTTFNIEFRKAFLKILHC
Outline: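 cAMP accumulation in DRD2-HEK293 cells measured by HTRF after 1 h detection; compounds added 10 min before NKH477 (200nM […]) forskolin-analogue stimulation, 30 min at room temperature, with Ro20-1724 present at 0.1 mM final.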

[20] = biological target: D(2) dopamine receptor (Homo sapiens) (UniProt P14416); test: Dopamine D2 receptor (DRD2) small molecule antagonists, cell-based qHTS assay (AID 1963595; active = well fitted inhibition curve with a large enough effect in the signal ratio in the repeat runs, with a control signal flat; the % refers to the signal ratio)
Outline: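 HTRF cAMP read-out at 665 and 620 nm emission (340 nm excitation). Antagonist mode: compounds were tested against 12 nM quinpirole in DRD2-HEK293 cells, with 200 nM NKH477 raising cAMP and 0.1 mM Ro20-1724 blocking its breakdown.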

Measured: Potency

CCCCCC(N)=O
inactive: all assays above

OCCOCCN1CCN(C(c2ccccc2)c2ccc(Cl)cc2)CC1 (configuration not stated)
inactive and 26.6 µM (active): [18]
active: [12] 1.47 µM and 1.63 µM | [14] 7.38 µM
inactive: all other assays above

CCCCCC/C=C/CCCCCCCC(=O)O
not listed: [17]
inactive: all other assays above

NC(=O)NC(N)=O
inactive: all assays above

O=C=Nc1ccc(Cc2ccc(N=C=O)cc2)cc1
inactive: all assays above

O=c1[nH]nnc2ccccc12
inactive: all assays above

CC(C)=CCl
inactive: all assays above

Cc1ccc(S(=O)(=O)O)cc1C
not listed: [18]
inactive: all other assays above

CC(CCC(=O)O)(c1ccc(O)cc1)c1ccc(O)cc1
inactive: all assays above

Cn1c([N+](=O)[O-])cnc1COC(N)=O
inactive: all assays above

CCNc1ccccc1
inactive: all assays above

c1ccc2c(c1)[nH]c1ccccc12
inactive: all assays above

Cc1ccc2c(n1)Oc1ccc(C(C)C(=O)OCC(=O)N(C)C)cc1C2 (configuration not stated)
inactive: all assays above

Cc1ccc(C(C)C)c(O)c1
inactive: all assays above

CC(C)=CCCC(C)CCO (configuration not stated)
not listed: [18]
inactive: all other assays above

O=C1C(c2[nH]c3ccccc3c2O)=Nc2ccccc21
not listed: [17]
inactive: all other assays above

Brc1ccc(Br)c(Br)c1
inactive: all assays above

c1ccc2cc3ccccc3cc2c1
not listed: [17]
inactive: all other assays above

Cc1cccc(O)c1
inactive: all assays above

COC(=O)CCCC(=O)OC
inactive: all assays above

CNC(=S)N(C)C
inactive: all assays above

CCCCOCCOC(=O)c1ccccc1C(=O)OCCOCCCC
active: [2] 23.8 µM and 68.6 µM
47.5 µM (active) and inactive: [1]
not listed: [18]
inactive: all other assays above

CCCCCCCC(=O)OCC(COC(=O)CCCCCCC)OC(=O)CCCCCCC
not listed: [17]
inactive: all other assays above

CC(C)CC(=O)CC(C)CC(C)C (configuration not stated)
inactive: all assays above

c1ccc2c(c1)Cc1ccccc1-2
inactive: all assays above

Cc1ccc(S(=O)(=O)N=C=O)cc1
inactive: all assays above

CC(=O)NS(=O)(=O)c1ccc(N)cc1
inactive: all assays above

COCN(COC)c1nc(N(COC)COC)nc(N(COC)COC)n1
inactive: all assays above

c1ccncc1
inactive: all assays above

NCCNc1cccc2ccccc12
54.4 µM (active) and inactive: [1]
active: [12] 2.9 nM | [13] 389 nM and 1.2 nM and 19 nM
not listed: [18]
inactive: all other assays above
